# Out of some 310,000 compounds screened, about 2,200 (0.71%) showed an effect of 50% or more. The effect is printed as a negative number. The sample as a whole holds a higher share of strong results than the screen did.
# Target: human ether-à-go-go-related gene (hERG) potassium channel (human, UniProt Q12809)
# Test: primary screen, population patch clamp on CHO cells stably expressing hERG; higher = less effect of the substance
# Sequence of human ether-à-go-go-related gene (hERG) potassium channel (Q12809 whole entry, looked up): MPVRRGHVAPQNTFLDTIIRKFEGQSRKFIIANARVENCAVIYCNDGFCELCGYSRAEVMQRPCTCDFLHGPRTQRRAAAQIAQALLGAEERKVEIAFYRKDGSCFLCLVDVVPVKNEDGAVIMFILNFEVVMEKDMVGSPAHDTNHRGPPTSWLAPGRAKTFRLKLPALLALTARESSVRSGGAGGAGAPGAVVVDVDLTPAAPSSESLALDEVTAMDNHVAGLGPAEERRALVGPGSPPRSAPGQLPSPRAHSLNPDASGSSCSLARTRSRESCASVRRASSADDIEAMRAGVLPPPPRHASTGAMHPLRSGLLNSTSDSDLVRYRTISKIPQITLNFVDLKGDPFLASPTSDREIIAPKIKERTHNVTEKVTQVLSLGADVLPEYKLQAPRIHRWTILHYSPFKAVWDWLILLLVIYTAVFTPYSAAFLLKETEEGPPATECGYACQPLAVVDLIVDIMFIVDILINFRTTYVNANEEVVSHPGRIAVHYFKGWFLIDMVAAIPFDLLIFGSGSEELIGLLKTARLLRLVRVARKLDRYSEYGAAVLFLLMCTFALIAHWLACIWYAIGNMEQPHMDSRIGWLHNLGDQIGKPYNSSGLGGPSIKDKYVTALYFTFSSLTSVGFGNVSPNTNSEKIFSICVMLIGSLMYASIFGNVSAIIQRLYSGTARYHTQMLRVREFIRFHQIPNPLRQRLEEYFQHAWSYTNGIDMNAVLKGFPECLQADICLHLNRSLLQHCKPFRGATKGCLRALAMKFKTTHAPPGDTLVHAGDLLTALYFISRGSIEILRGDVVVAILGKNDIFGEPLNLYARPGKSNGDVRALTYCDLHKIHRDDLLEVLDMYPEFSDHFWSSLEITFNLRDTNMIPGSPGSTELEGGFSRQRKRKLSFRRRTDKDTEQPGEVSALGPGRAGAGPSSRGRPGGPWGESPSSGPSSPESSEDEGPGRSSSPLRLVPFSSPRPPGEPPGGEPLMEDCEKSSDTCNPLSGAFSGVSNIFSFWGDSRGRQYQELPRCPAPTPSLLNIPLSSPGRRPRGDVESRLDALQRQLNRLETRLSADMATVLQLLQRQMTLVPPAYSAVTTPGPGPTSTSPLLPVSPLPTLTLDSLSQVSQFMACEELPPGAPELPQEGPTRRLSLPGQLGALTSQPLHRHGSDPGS
row,Structure (SMILES),"hERG current change (%, negative = inhibition) at 1uM"
1,O=C(NCc1cc(C(F)(F)F)cc(C(F)(F)F)c1)C1CC(c2cccc(F)c2)=NO1 (stereo not shown),2.14%
2,CC(C)(C)OC(=O)N[C@@H](Cc1ccccc1)c1nnc(S(=O)(=O)Cc2ccccc2)o1,5.19%
3,CN(C)CCCOC(=O)c1ccc(Br)cc1,-6.15%
4,O=C(CCl)NN=C(c1ccccc1)c1ccccc1,5.28%
5,CC(C)c1ccccc1NC(=O)COC(=O)CNC(=O)c1ccc(Br)cc1,11%
6,COc1cccc(N2CCN(CC(=O)c3c(C)[nH]c4ccccc34)CC2)c1,-10.9%
7,O=C(Nc1ccc2nc3n(c(=O)c2c1)CCCCC3)c1ccccc1[N+](=O)[O-],14.6%
8,CC(Oc1ccccc1)C(=O)NC1CCN(Cc2ccccc2)CC1 (stereo not shown),-5.84%
9,COc1ccc(C2NC(=O)c3ccccc3O2)cc1OC (stereo not shown),8.88%
10,O=C1C=C(NCc2ccc(Cl)cc2)CC(c2ccco2)C1 (stereo not shown),-91.3%
11,O=C1CCN(CCc2ccccc2)CCN1[C@H](CSc1ccccc1)c1ccccc1,-72.2%
12,CC(C)C[NH+]=c1cc(-c2ccccc2)oc2ccc(Cl)cc12.F[B-](F)(F)F,-81.1%
13,O=C1CC2(CCN(C(=O)c3ccccc3[N+](=O)[O-])CC2)Oc2ccccc21,-19%
14,CCCn1cc(CN2CCCC(C(=O)c3cccc(OC)c3)C2)c(C)n1 (stereo not shown),-14.5%
15,Cn1c(CCN2CCN(c3ccccn3)CC2)nc2cc(NS(=O)(=O)c3ccc(Cl)cc3)ccc21,-69.2%
16,COc1ccc(C2CC(=O)C=C(NCc3ccc4c(c3)OCO4)C2)cc1 (stereo not shown),-32.6%
17,C/C=C/c1ccc(OCCCCNCc2ccco2)c(OC)c1.O=C(O)C(=O)O,-62.6%
18,CN(CC1CCCN(CCc2cccc(C(F)(F)F)c2)C1)C(=O)c1ccco1 (stereo not shown),-38.3%
19,Cn1c(=O)c2c(nc(SCCN3CCOCC3)n2Cc2ccccc2)n(C)c1=O,-5.7%
20,CC1CCC(C(C)C)C(OC(=O)COC(=O)c2cccn2C)C1 (stereo not shown),17.6%
21,Cc1ccc(Cl)cc1NC(=O)c1ccc(CSc2nnnn2C)cc1,9.74%
22,COC(=O)c1ccc(CN2CCC(CO)(Cc3ccc(OC)cc3)CC2)cc1,-35.1%
23,CN(C(=O)c1ccc(OC2CCN(S(=O)(=O)N(C)C)CC2)cc1)C1CCCCC1,-1.59%
24,COc1ccc(Cl)cc1C(=O)Nc1ccccc1N1CCN(C)CC1,-70.4%

row,Structure (SMILES),"hERG current change (%, negative = inhibition) at 1uM"
1,COc1ccc(-c2nn(C)c(=O)c3ccccc23)cc1CNC(=O)CN1CCOCC1,6.56%
2,CCNC(=S)N1CCN(Cc2ccccc2)CC1.O=C(O)C(=O)O,-7.37%
3,CN1C(=O)N(c2nnc(C(C)(C)C)s2)C(=O)C1c1ccccc1 (stereo not shown),14.2%
4,COc1cc(/C=N/NC(=O)c2ccc(N(C)S(=O)(=O)c3ccccc3)cc2)cc(OC)c1OC,10.6%
5,CCCCN(CC)CCNC(=O)c1cc2c(=O)[nH]c3ccccc3c2n1C,11.5%
6,COC(C[C@@H]1O[C@@H]1[C@H](O)COCc1ccccc1)OC,10.5%
7,COCCNC(=O)c1cccc(OC2CCN(Cc3ccc(C(C)C)cc3)CC2)c1,-11.3%
8,COc1ccc(C(=O)NCC(=O)OCc2ccc(F)cc2Cl)cc1OC,11.2%
9,O=C(CCCSc1nc2ccccc2[nH]1)N1CCN(c2ccccc2)CC1,-32.8%
10,Cl.Fc1ccc(C(OCCN2CCCC2)c2ccc(Br)cc2)cc1 (stereo not shown),-66%
11,CC(=O)c1ccc(NC(=O)C(C)N2CCN(C/C=C/c3ccccc3)CC2)cc1 (stereo not shown),-41%
12,CC(C)CCn1c(CN2CCN(Cc3ccccc3)CC2)nc2c1c(=O)[nH]c(=O)n2C,-2.51%
13,Cn1nccc1NC(=O)NC(=O)c1c(Cl)cccc1Cl,8.82%
14,CCCCn1nnc(NC(=O)C(c2ccccc2)c2ccccc2)n1,11.2%
15,Cc1c(C(=O)N2CCN(c3ccc([N+](=O)[O-])cc3)CC2)oc2ccccc12,-12.9%
16,CCOC(=O)C1(CC2CC2)CCN(Cc2cnc(N(C)C)s2)CC1,3.01%
17,O=P(C(Cl)Cl)(N1CCOCC1)N1CCOCC1,17.8%
18,Cc1cc(C)c2nc(N3CCC(C(=O)NCc4cccnc4)CC3)sc2c1,-50.6%
19,CN1CCCCc2c1nc1ccccc1c2N.O=C(O)c1cncc(Br)c1,-79.7%
20,O=C1CC(NS(=O)(=O)c2cccnc2)CN1c1cccc(F)c1 (stereo not shown),10.3%
21,CC(=O)Nc1ccc(N2CCC(C)CC2)c([N+](=O)[O-])c1,7.46%
22,N=c1c(C(=O)NCc2ccc3c(c2)OCO3)cc2c(=O)n3ccccc3nc2n1CC1CCCO1 (stereo not shown),-84.2%
23,CNC(=O)CSc1nc(-c2ccccc2)c(-c2ccccc2)[nH]1,3.72%
24,Oc1ccc(C[C@H]2CNCCN2CCc2cccc(F)c2)cc1,7.34%

row,Structure (SMILES),"hERG current change (%, negative = inhibition) at 1uM"
1,CCc1nc(SCC(=O)c2ccc(Cl)s2)c2oc3ccccc3c2n1,9.25%
2,COc1ccc(-n2ccnc(SCC(=O)NC3CCCC3)c2=O)cc1,-4.46%
3,CCc1ccc2oc(-c3ccc(OC)cc3)cc(=[NH+]c3cccc(C(=O)O)c3)c2c1.F[B-](F)(F)F,4.56%
4,Cc1cc(=O)oc2cc(OCC(=O)N3CCCC3)c(Cl)cc12,1.63%
5,O=C(CN1CCCCCC1)Nc1ccc(Cl)cc1F,14.6%
6,COCCNC(=O)CSc1nc2ccccc2c(=O)n1CCC(=O)N1CCN(c2ccccc2)CC1,6.84%
7,CCCCN(C)C(=O)c1nc2ccccn2c1CN1CCN(C/C=C/c2ccccc2)CC1,-80.8%
8,Cc1ccc(-c2cc(C(=O)N3CCCCCC3)no2)cc1,10%
9,Cc1ccc(S(=O)(=O)NCc2ccc(C(=O)NCCCN3CCN(C)CC3)cc2)cc1,13.4%
10,Cc1ccc(-n2c(N)c(C#N)c(-c3ccc(Cl)cc3)c(C#N)c2=O)cc1,10.8%
11,O=C(CCCN1CCC(C(=O)c2ccc(F)cc2)CC1)c1ccc(F)cc1,-86.2%
12,COc1ccc(N2C(=O)C(OC(C)=O)C2c2ccc(C)cc2)cc1 (stereo not shown),7.38%
13,CCOc1ccc(N2CC(C(=O)N3CCN(c4ccccn4)CC3)CC2=O)cc1 (stereo not shown),-9.35%
14,CCCN(CCC)CC(O)CN(c1ccccc1)S(=O)(=O)c1ccc(C)cc1 (stereo not shown),-88.6%
15,NS(=O)(=O)c1ccc(CCNC(=O)CN2CCN(Cc3cccc4ccccc34)CC2)cc1,8.33%
16,O=c1nc(-c2ccccc2)n(-c2ccccc2)c2ncccc12,10.8%
17,CCNC(=O)OCCC12CC3CC(CC(C3)C1)C2,11.6%
18,Cc1[nH]c2ccccc2c1C(=O)CN1CCCC1,7.66%
19,O=C(O)c1cn(Cc2ccccc2)c2ccc(Cl)cc2c1=O,-84.4%
20,COc1cccc(CN2CCCN(S(=O)(=O)c3ccc(Br)cc3)CC2)c1,-22.3%
21,O=C(Nc1cccc(C(=O)O)c1)/C(=C\c1ccc2c(c1)OCO2)NC(=O)c1ccccc1,3.01%
22,O=C(c1cc(COc2ccc3ncccc3c2)on1)N1CCCC1,13.5%
23,Cc1cc(Cl)c(OCCCNC2CCCC2)c(Br)c1.O=C(O)C(=O)O,-6.84%
24,CCN(CC)CCNC(C(=O)Nc1cccc(C(C)=O)c1)c1ccccc1.O=C(O)C(=O)O (stereo not shown),-51.4%

row,Structure (SMILES),"hERG current change (%, negative = inhibition) at 1uM"
1,O=c1[nH]c(CN2CCN(C/C=C/c3ccccc3)CC2)nc2ccccc12,-52.6%
2,Cc1cc(Cl)ccc1NC(=O)CN1CCN(C(=O)c2ccco2)CC1,-57.1%
3,COCc1ccc(C(=O)N(C)CC2CCCN(CCc3ccccc3F)C2)o1 (stereo not shown),-11.7%
4,O=C(O)C(=O)O.OC(COCc1ccco1)CN1CCN(c2ccccc2)CC1 (stereo not shown),3.71%
5,N=c1c2c(-c3ccccc3)c(-c3ccccc3)n(Cc3ccco3)c2ncn1CCO,-52.2%
6,O=C(O)CSC1=NC(=Nc2cccc(Cl)c2)C2(CCCCC2)N1c1ccccc1,19.9%
7,c1ccc(-c2cnnc(-c3ccccn3)n2)cc1,4.98%
8,CCN(CC)CCN1c2ccccc2Sc2ccccc21.O=C(O)C(=O)O,-3.5%
9,COc1ccc(C2c3ccc(O)cc3Oc3ncn4nc(-c5ccncc5)nc4c32)cc1OC (stereo not shown),-0.788%
10,CN(C)CCN(C(=O)c1ccc2c(c1)OCCO2)c1nc2ccc(Cl)cc2s1.Cl,10.8%
11,O=[N+]([O-])c1ccc(-c2nc(Nc3ccc(O)cc3)c3ccccc3n2)cc1,13%
12,CSc1ccc(/C=C(\NC(=O)c2ccccc2)C(=O)NCCN2CCOCC2)cc1,-44.3%
13,Cc1nc2ccc3nc(NC(=O)c4ccc5c(c4)OCCO5)sc3c2s1,9.46%
14,N#CCCN=C(NS(=O)(=O)c1ccccc1)c1ccccc1,2.49%
15,Cc1ccc(N(CC(O)CN2CCOCC2)S(=O)(=O)c2ccc([N+](=O)[O-])cc2)cc1 (stereo not shown),-49.1%
16,CCN(CC)CCNC(=O)c1ccc(Cl)c(S(=O)(=O)N2CCCCCC2)c1.Cl,-52.2%
17,COc1ccc(C(=O)/C=C/c2cn(CN3CCN(C)CC3)c3ccccc23)cc1,-3.29%
18,CCN(CC(=O)NCc1cccs1)C(=O)/C=C/c1cccc(Br)c1,-42.3%
19,O=C(CCCN1CCC(n2c(=O)[nH]c3ccccc32)CC1)c1ccc(F)cc1,-80.8%
20,COc1ccc(CN(C)C(c2ccccc2)c2nnnn2-c2ccccc2C)c(OC)c1C (stereo not shown),11.5%
21,Cc1ccc(NC(=O)CSc2sc3c(O)cc(=O)[nH]c3c2C#N)c(F)c1,-4.66%
22,CCc1ccccc1NC(=O)/C(=C/c1ccccc1)c1ccccc1,-4.2%

# From PMC4336329 (PLoS ONE, 2015)
